Screens from PubChem.
An excerpt weighted towards active compounds, which were near 3.5% of everything screened.
GPR151 activ: human GPR151 activation | Q8TDV0 | PathHunter beta-arrestin GPR151 cells, luminescence | activation, % at 11.2 µM | 1% of 650,000 active | AID 1508602; in the data active = activation above about 4.9%
Target sequence (Q8TDV0 whole entry, looked up): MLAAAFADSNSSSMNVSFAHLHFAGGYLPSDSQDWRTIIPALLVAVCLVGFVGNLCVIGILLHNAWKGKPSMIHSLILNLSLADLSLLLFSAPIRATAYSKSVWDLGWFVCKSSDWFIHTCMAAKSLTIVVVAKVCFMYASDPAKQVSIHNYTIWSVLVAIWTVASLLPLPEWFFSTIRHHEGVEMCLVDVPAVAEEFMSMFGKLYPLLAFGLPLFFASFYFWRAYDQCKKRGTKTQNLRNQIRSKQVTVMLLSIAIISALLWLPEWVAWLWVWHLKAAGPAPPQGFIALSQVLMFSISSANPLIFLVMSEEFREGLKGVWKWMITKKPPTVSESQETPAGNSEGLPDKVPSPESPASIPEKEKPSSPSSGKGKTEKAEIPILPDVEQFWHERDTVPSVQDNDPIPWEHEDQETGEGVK
TEAD-YAP inh: TEAD-YAP interaction inhibition; 1.4% of 640,000 active; inhibition, % at 9.12 µM; AID 1259422; HEK-TIYL cells, TEAD-Gal4/YAP UAS-luciferase luminescence; in the data active = inhibition above about 32%
FBW7 act: human FBW7 E3 ligase activation, primary screen; AlphaScreen FBW7–phospho-cyclin E peptide binding, activator screen; 0.13% of 650,000 active; normalized activity (activation), % at 26.1 µM; Q969H0; in the data active = normalized activity above about 1.9%;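 note: purified mutant Fbw7 with reduced substrate affinity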
MITF inh: human MITF inhibition, primary screen; AID 1259374; AlphaScreen MITF homodimerization, bead proximity signal; O75030; inhibition, % at 2.6 µM; 0.91% of 650,000 active; in the data active = inhibition above about 50%
MITF inh conf: human MITF inhibition, confirmation. AID 1259372. AlphaScreen MITF homodimerization, biotin/His-MITF beads. 16% of 4,700 active. inhibition, % at 2.6 µM. shares compounds with MITF inh;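 active = inhibition above a cutoff derived from the DMSO control wells, cut at about 28% in these data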;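 note: inhibitors lower the bead chemiluminescence by keeping MITF from dimerizing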
AlphaScreen DR: optically interferes with AlphaScreen signal in dose response; 6% of 480 active; AlphaScreen optical interference counterscreen, cell-free; IC50, µM; shares compounds with MITF inh; AID 1259373; call rule not given here
AS interf ctr: counter-screen: compounds optically interfering with AlphaScreen | shares compounds with MITF inh | LysRS AlphaScreen counterscreen, signal interference, triplicate | inhibition, % at 2.6 µM | 7.6% of 4,700 active | AID 1259376;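 active = inhibition above a cutoff derived from the DMSO control wells, cut at about 30% in these data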
A number is an active result.

How did Cc1nonc1CN(C)Cc1ccccc1OCC(O)CN(C)C1CCCCC1 (centres undefined) do in these assays?
GPR151 activ: inactive; TEAD-YAP inh: inactive; FBW7 act: inactive; MITF inh: inactive

How did COc1ccccc1CNC(=O)c1oc2ccc3c(c2c1C)C(=O)CC(C)(C)O3 do in these assays?
GPR151 activ: inactive; TEAD-YAP inh: inactive; FBW7 act: inactive; MITF inh: inactive

Results for CN(C)CCCNC(=O)c1cccc(CN(C(=O)c2nc3ccc(-c4cn[nH]c4)cc3s2)C2CC2)c1 ?
GPR151 activ: inactive; TEAD-YAP inh: inactive; FBW7 act: inactive; MITF inh: 60.1; MITF inh conf: 50.1; AlphaScreen DR: inactive; AS interf ctr: inactive

Results for CN1c2ccccc2N(C)C1c1cccc(O)c1 ?
GPR151 activ: inactive; TEAD-YAP inh: inactive; FBW7 act: inactive; MITF inh: inactive

Results for CC(C)(C)c1ccccc1Nc1ncnc2sccc12 ?
GPR151 activ: inactive; TEAD-YAP inh: inactive; FBW7 act: inactive; MITF inh: inactive

How did O=C(CC1C(=O)NCCN1C/C=C/c1ccccc1)NCCCc1cccnc1 (centres undefined) do in these assays?
GPR151 activ: inactive; TEAD-YAP inh: inactive; FBW7 act: inactive; MITF inh: 64; MITF inh conf: inactive; AS interf ctr: inactive

What do the screens show for `Cc1ccc(Nc2nc(-c3ccccn3)cs2)c(C)c1`?
GPR151 activ: inactive; TEAD-YAP inh: 57; FBW7 act: inactive; MITF inh: 51; MITF inh conf: inactive; AS interf ctr: 39

How did Cc1ccc2c(c1C)C(C)(C)C1(C=Nc3c(ccc4ncccc34)O1)N2C (centres undefined) do in these assays?
GPR151 activ: inactive; TEAD-YAP inh: inactive; FBW7 act: inactive; MITF inh: 57; MITF inh conf: 52; AS interf ctr: 52

How did C=C1C(C(=O)NCc2ccco2)C1C(=O)NCc1ccco1 (centres undefined) do in these assays?
GPR151 activ: inactive; TEAD-YAP inh: inactive; FBW7 act: inactive; MITF inh: 63; MITF inh conf: 67; AlphaScreen DR: inactive; AS interf ctr: inactive

Results for COc1cc(Nc2nc(SCC(=O)NCC3CCCO3)nc3ccccc23)cc(OC)c1 (centres undefined) ?
GPR151 activ: inactive; TEAD-YAP inh: inactive; FBW7 act: inactive; MITF inh: 60; MITF inh conf: inactive; AS interf ctr: inactive

What do the screens show for `COc1ccc(Br)cc1CN(C)CCc1ccccn1`?
GPR151 activ: inactive; TEAD-YAP inh: inactive; FBW7 act: inactive; MITF inh: inactive

What do the screens show for `CN(C)c1ccc(NC(=S)Nc2ccccn2)cc1`?
GPR151 activ: inactive; TEAD-YAP inh: inactive; FBW7 act: inactive; MITF inh: 71; MITF inh conf: inactive; AS interf ctr: inactive

What do the screens show for `OC1CCC(Nc2nc(Nc3ccc4c(c3)OCO4)c3ncn(-c4ccccc4)c3n2)CC1` (centres undefined)?
GPR151 activ: inactive; TEAD-YAP inh: inactive; FBW7 act: inactive; MITF inh: inactive

What do the screens show for `CCOC(CNC(=O)c1c[nH]c2ccc(S(=O)(=O)N(C)c3ccc(Br)cc3)cc2c1=O)OCC`?
GPR151 activ: inactive; TEAD-YAP inh: inactive; FBW7 act: inactive; MITF inh: inactive

Results for COc1ccc(/C=C/C(=O)NCC(c2ccc(F)cc2)N2CCOCC2)cc1OC (centres undefined) ?
GPR151 activ: inactive; TEAD-YAP inh: inactive; FBW7 act: inactive; MITF inh: inactive

What do the screens show for `CN(CC(=O)Nc1c2c(nc3ccccc13)CCC2)Cc1ccccc1`?
GPR151 activ: inactive; TEAD-YAP inh: inactive; FBW7 act: inactive; MITF inh: 71.0; MITF inh conf: inactive; AS interf ctr: inactive

What do the screens show for `CCCCC(CCCC)(Nc1ccc(F)c(F)c1)C(=O)NNc1ccccc1`?
GPR151 activ: inactive; TEAD-YAP inh: inactive; FBW7 act: inactive; MITF inh: 60.9; MITF inh conf: inactive; AS interf ctr: inactive

Results for CC(=O)c1ccc(NC(=O)CSc2nnc(C3CC3)n2C)cc1 ?
GPR151 activ: inactive; TEAD-YAP inh: inactive; FBW7 act: inactive; MITF inh: inactive

What do the screens show for `COc1cc(CN2CCN(C(=O)CC(C)C)CC2)c([N+](=O)[O-])cc1OC`?
GPR151 activ: inactive; TEAD-YAP inh: inactive; FBW7 act: inactive; MITF inh: 60; MITF inh conf: inactive; AS interf ctr: inactive

Results for CCN(CC)CCNc1nc(-c2cccs2)c(CC(=O)O)s1 ?
GPR151 activ: inactive; TEAD-YAP inh: inactive; FBW7 act: inactive; MITF inh: 79; MITF inh conf: inactive; AS interf ctr: inactive

What do the screens show for `O=C1OC(c2ccc(F)cc2)=N/C1=C\c1ccc(Cl)cc1Cl`?
GPR151 activ: inactive; TEAD-YAP inh: inactive; FBW7 act: inactive; MITF inh: inactive

What do the screens show for `O=C(O)c1ccc(/C=N/Nc2nc3ccccc3s2)cc1`?
GPR151 activ: inactive; TEAD-YAP inh: inactive; FBW7 act: inactive; MITF inh: inactive

How did Cc1ccc(-c2[nH]ncc2CN2CCN(C)CC2)cc1 do in these assays?
GPR151 activ: inactive; TEAD-YAP inh: inactive; FBW7 act: inactive; MITF inh: 69; MITF inh conf: inactive; AS interf ctr: inactive

How did O=C(O)c1cc(S(=O)(=O)Nc2ccc(-n3cnnn3)cc2)ccc1O do in these assays?
GPR151 activ: inactive; TEAD-YAP inh: inactive; FBW7 act: inactive; MITF inh: 53; MITF inh conf: 41; AlphaScreen DR: inactive; AS interf ctr: inactive

How did CC(C)(C)C(=O)NC(=S)N1CCOCC1 do in these assays?
GPR151 activ: inactive; TEAD-YAP inh: inactive; FBW7 act: inactive; MITF inh: inactive

How did O=C(CC(=O)c1ccco1)Nc1cc(Cl)ccc1Cl do in these assays?
GPR151 activ: inactive; TEAD-YAP inh: inactive; FBW7 act: inactive; MITF inh: 56; MITF inh conf: inactive; AS interf ctr: inactive

Results for O=C(CSc1nnnn1Cc1ccccc1)N1CCN(c2ccccc2)CC1 ?
GPR151 activ: inactive; TEAD-YAP inh: inactive; FBW7 act: inactive; MITF inh: inactive

What do the screens show for `CCOC(=O)C(=O)C(C#N)c1ccccc1` (centres undefined)?
GPR151 activ: inactive; TEAD-YAP inh: inactive; FBW7 act: inactive; MITF inh: 83.3; MITF inh conf: inactive; AS interf ctr: inactive

Results for CCCN1CCC(N2CCN(S(=O)(=O)c3ccc(F)cc3)CC2)CC1 ?
GPR151 activ: inactive; TEAD-YAP inh: inactive; FBW7 act: inactive; MITF inh: 54; MITF inh conf: inactive; AS interf ctr: inactive

How did CC1CCCCN1C(=O)COC(=O)Cn1[nH]c(=O)c2ccccc2c1=O (centres undefined) do in these assays?
GPR151 activ: inactive; TEAD-YAP inh: inactive; FBW7 act: inactive; MITF inh: inactive

Results for Cc1[nH]cnc1CN1CCC2(CC1)CC2C(=O)NCCC1=CCCCC1 (centres undefined) ?
GPR151 activ: inactive; TEAD-YAP inh: inactive; FBW7 act: inactive; MITF inh: inactive

Results for Cc1ncc(CO)c(/C=N/Nc2nc3ccccc3o2)c1O ?
GPR151 activ: inactive; TEAD-YAP inh: inactive; FBW7 act: inactive; MITF inh: 65; MITF inh conf: inactive; AS interf ctr: 47

How did Cc1cc(Cl)cc(C)c1OCCOCCNC(C)(C)C do in these assays?
GPR151 activ: inactive; TEAD-YAP inh: inactive; FBW7 act: inactive; MITF inh: 66.7; MITF inh conf: inactive; AS interf ctr: inactive
